Compound activity deposited in PubChem by National Center for Advancing Translational Sciences (NCATS).
The list is not random: actives were taken first. Their share in the collection is about 11%.
HEK293 tox – cytotoxic compounds in HEK 293 cells | Potency, µM (highest dose often 115 µM), inactives show top-dose activity change, negative = cytotoxicity, hits mostly inhibitors | AID 1345083 | 94,000 tested, 6.6% active | HEK 293 viability, ATP luminescence (CellTiter-Glo), 48-72 h; note: % is set by controls: 0 for no effect and ±100 for the full control effect; nearly all actives have a fitted effect of over 60% in size
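CellTiter-Glo luminescence (cellular ATP) was read after 48 or 72 hr of compound exposure at 37 degree Celsius. Cells were HEK 293 plated at 250 cells/well.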
NIH3T3 tox – cytotoxic compounds in NIH 3T3 cells | Potency, µM (doses to about 96.7 µM), for the others: at the top dose activity change, negative = cytotoxicity, actives largely listed as inhibitors | NIH 3T3 viability, CellTiter-Glo ATP luminescence, 48-72 h | 94,000 tested, 4.3% active; note: % is set by controls: 0 for no effect and ±100 for the full control effect; nearly all actives have a fitted effect of over 55% in size
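NIH 3T3 cells at 400 cells/well received 23 nL of compound by pintool and were incubated 48 or 72 h at 37 °C. Viability was read as ATP-coupled CellTiter-Glo luminescence.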
NPR1 antag – blocks ANP-stimulated signaling of human Npr1 receptor; Potency, µM (titrated, usually from 46.3 µM), for the others: top-dose activity change, negative = inhibition, most hits filed as inhibitors; 76,000 tested, 1.6% active; AID 1347048; HEK293 hNpr1 GloSensor cGMP, ANP-stimulated luminescence; P16066; calls by dose curve; note: % is set by controls: 0 for no effect and ±100 for the full control effect; nearly all actives have a fitted effect of over 60% in size
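HEK293 cells stably expressing human Npr1 and cGMP GloSensor pGS-40F, loaded 2 h with 2% GloSensor reagent, given compound 30 min at room temperature. Luminescence read before and 20 min after 0.1 nM hNppA.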
FLuc inh-1 – inhibitors of firefly (Photinus pyralis) luciferase | Potency, µM (doses to about 115 µM), most hits filed as inhibitors | purified P. pyralis luciferase, luminescence, biochemical | 76,000 tested, 2.5% active | AID 1347043; note: % is set by controls: 0 for no effect and ±100 for the full control effect; nearly all actives have a fitted effect of over 65% in size
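FLuc 10nM, D-luciferin 10uM, ATP 10uM, Mg acetate 10mM, Tris acetate pH 7.5, Tween/BSA; cpd qHTS; enzyme added last; CCD luminescence.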
FLuc SDR -ATP – stabilizes firefly luciferase without ATP; Potency, µM (top dose mostly 32.7 µM), inactives show at the top dose activation (signal gain), hits mostly activators; shares compounds with FLuc inh-1; AID 1963318; 1,300 tested, 7.8% active; Purified FLuc-C-HiBiT, Nano-Glo HiBiT luminescence, no ATP; note: nearly all actives have a fitted effect of over 55% in size
FLuc SDR ATP – binders stabilizing firefly luciferase, plus ATP. shares compounds with FLuc inh-1. purified FLuc-C-HiBiT + ATP, HiBiT complementation luminescence. Potency, µM (doses to about 32.7 µM), inactives show top-dose activation (gain of signal), hits mostly activators. 1,300 tested, 8.7% active;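 note: signal reports ligand binding via conformational change of the enzyme rather than luciferase catalysis; % of control where 0% means no effect; nearly all actives have a fitted effect of over 55% in size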
FLuc inh-2 – firefly luciferase enzyme inhibition | shares compounds with FLuc inh-1 | purified FLuc-C-HiBiT enzyme, luciferin luminescence | Potency, µM (top dose mostly 32.7 µM), without a hit: at the top dose activity change, negative = inhibition, usual class: inhibitors | 1,300 tested, 42% active | AID 1963320; note: % is set by controls: 0 for no effect and ±100 for the full control effect; nearly all actives have a fitted effect of over 70% in size
Numbers without * were called inactive; i = inactive; ? = inconclusive; . = no result shown; [ ] = dose if it differs, or a comment. Unless noted, calls come from the whole dose curve; as a rule, active = well fitted curve in the direction sought with a large enough effect; inconclusive = small, poorly fitted or top-dose-only effect, or another doubt; inactive = no such curve, though single readings can be large; an effect the other way counts as inactive or inconclusive. Potency is the fitted concentration of half-maximal effect.

SMILES	HEK293 tox	NIH3T3 tox	NPR1 antag	FLuc inh-1	FLuc SDR -ATP	FLuc SDR ATP	FLuc inh-2
O=C(Nc1ccc2c(c1)OCCO2)C1CN(S(=O)(=O)C2CC2)CC12CCCCC2 (centres undefined)	?	-22%	?	1.1µM*	?	?	4.4µM*
c1ccc(-c2noc(-c3ccc(OC4CNC4)cc3)n2)cc1	25µM*	22µM*	8.9µM*	0.71µM*	?	?	2.8µM*
c1ccc2cc(-c3nc(C4CCOC4)no3)ncc2c1 (centres undefined)	1%	-29%	?	2.5µM*	15%	?	?
C[C@H](C(=O)NCCN1CCOCC1)C1CC[C@@]2(C)Cc3sc(CSc4ccccc4)nc3[C@@H](C)[C@@H]2[C@H]1O (some centres undefined)	40µM*	?	10µM*	11µM*	12%	11%	?
Cc1ccc(NC(=O)Cn2ccn3nc4c(c3c2=O)CCCC4)cc1Cl	-14%	-24%	-8%	i	.	.	.
O=C1c2cnc(-c3cccc(F)c3)nc2OCCN1c1ccccc1	100µM*	?	-29%[70.6 µM]	0.89µM*	?	?	14µM*
Cn1cc(CN2C[C@H](C(=O)Nc3ccc(F)cc3)C[C@H]2c2cccc(C(F)(F)F)c2)cn1	?	?	-10%	i	.	.	.
O=C(NCc1ccncc1)C1CCN(C(=O)c2ncn3c2COC(c2ccc(F)cc2)C3)CC1 (centres undefined)	7%	i	1%	7.9µM*	13%	?	?
Cc1ccc(C(=O)COC(=O)c2cc(-c3cccs3)nc3ccccc23)cc1	.	.	.	.	12%	11%	?
CCN1CCN(C(=O)Cn2c(C)ccc(NC(=O)Nc3ccc(C)cc3)c2=O)CC1	-14%	-2%	-7%	4.5µM*	?	?	5µM*
Cc1cc(C)cc(-c2ccc(CN3CCCC3C(=O)Nc3ccccc3F)cc2)c1 (centres undefined)	?	-37%	.	.	.	.	.
COc1cccc(CCC(=O)N2CCC(c3n[nH]c(=O)n3-c3ccccc3)CC2)c1	-4%	-28%	0%	i	.	.	.
OC1CCN(c2ncnc3c2cnn3-c2ccccc2)CC1	.	.	.	.	25%	?	?
COc1cccc2cc(C(=O)Nc3ccc(C)cc3)c(=O)oc12	.	.	.	.	28%	20%	?
O=C(Nc1cccc(Cl)c1)c1cc(-c2ccc3c(c2)OCCO3)on1	.	.	.	.	?	?	0.62µM*
COCc1nc2nc(-c3ccccc3)c(-c3ccc(O)c(F)c3)cc2n1C	?	?	-26%[70.6 µM]	?	.	.	.
O=C(c1ccc(CSc2nc3ccncc3n2Cc2ccccc2F)cc1)N1CCCCC1	.	.	.	.	16%	11%	?
CCCN(CC1CCOC1)C(=O)Nc1ccc(C)c(F)c1 (centres undefined)	4%	i	1%	?	.	.	.
COC1CCC12CCN(C(=O)c1ccncc1)CC2 (centres undefined)	-12%	3%	-2%	i	.	.	.
OC1CC(c2cc(N3CCc4c(Cl)cccc4C3)ncn2)C1 (centres undefined)	?	?	2.5µM*	1.3µM*	18%	?	?
COc1cccc2cc(-c3nnc(-c4ccc(Cl)cc4)o3)c(=O)oc12	.	.	.	.	17%	?	?
Cc1noc(C)c1S(=O)(=O)N[C@@H]1C[C@H](Cn2cc(-c3cccnc3)nn2)[C@@H](O)[C@H]1O	40µM*	22µM*	-2%	i	.	.	.
C#CCNC(=O)c1nc(-c2ccccc2)c2ccccn12	?	?	1%[70.6 µM]	i	.	.	.
COc1ccc(NC(=O)N[C@H]2CO[C@H]3[C@@H]2OC[C@@H]3n2nnnc2-c2ccc3c(c2)OCO3)cc1	?	?	0%	i	.	.	.
Cc1nn2c(c1-c1ccccc1Oc1ccccc1)N(Cc1ccc(OCC(=O)O)cc1)CCC2	i	?	-4%	i	.	.	.
O=C(Nc1cccc(-c2nnc3n2CCCC3)c1)c1ccsc1	-15%	?	-7%	i	.	.	.
